Most compounds without a hit are left out; they make up all but 0.36% or so of the library.
AID504770: growth inhibition of E. coli YBA685, primary screen, V. cholerae RctB inhibitors; E. coli YBA685 rctB-dependent plasmid, OD600 growth, 3 h; active compounds read low; z-score (no concentration beside the values); 130,000 tested, 0.27% active; in the data active = z-score below about -2, passing the limit was not always enough
CapD inh: Bacillus anthracis CapD inhibitors, primary screen, biochemical, fluorescence intensity. CapD gamma-glutamyltranspeptidase (Bacillus anthracis Ames Ancestor). AID 492967, 2010. 140,000 tested, 0.23% active. z-score (no concentration beside the values). purified CapD enzyme, fluorescence intensity read-out; active compounds read low; in the data active = z-score mostly below about -2.9, no sharp cut-off; inactive = mostly above about -1.9
An asterisk follows results filed as active; nt = no result shown.

SMILES | AID504770 | CapD inh
O=C(O)/C=C/C(=O)Nc1ccccc1 | -0.55 | -0.46
CN1CCN(S(=O)(=O)c2ccc3oc(=O)c4ncn(C)c4c3c2)CC1 | -2.4* | 0.15
CC(=O)N1c2nonc2N(C(C)=O)c2nonc21 | -1.1 | -11*
C=CCn1cnc2c1c(=O)n(C)c(=O)n2C | -2.5 | -0.42
O=C1C2C3C=CC(O3)C2C(=O)N1c1ccccc1C(F)(F)F (stereo not given) | -0.75 | -1.2
N#CCN(CC#N)C(=O)c1cccs1 | 1.9 | -0.5
Clc1nc2ccccc2c2nnc(-c3ccc(Br)cc3)n12 | nt | 0.32
O=C(CCC1COc2ccccc2O1)Nc1ccc(C(=O)O)cc1 (stereo not given) | -0.8 | -0.43
c1cc2c(cc1C1CCCCC1)c1c3n2CCN=C3CCC1 | -0.9 | 0.28
O=C1C=CC(=O)N1c1ccc2c(c1)OCO2 | -2* | nt
N#Cc1ccc(NC(=O)COC(=O)CCC2CCCCC2)cc1 | -0.3 | nt
O=C(O)C(=O)/C=C(\O)c1ccccc1 | 1.1 | -2.2
CCc1ccc(NS(=O)(=O)c2ccc3[nH]cc(C(=O)N4CCCC4)c(=O)c3c2)cc1 | -0.05 | -5.9*
CSC(SC)=C(C#N)C(=O)c1cccc(C)c1 | -0.8 | -1.5
CC(C)(C)C1(C)OC(=O)C(=Cc2ccc(Br)o2)C(=O)O1 (stereo not given) | -0.25 | -5.1*
c1ccc(-c2cnc3nonc3n2)cc1 | -3* | -1.9
COC(=O)Cc1nc(N2CCN(c3ccc([N+](=O)[O-])cc3)CC2)c2c3c(sc2n1)CCCC3 | nt | -0.81
COc1ccc(N/N=C(/C#N)S(=O)(=O)c2nsc(C)c2C#N)cc1 | nt | -5.8*
CC(=O)N(c1ccc(C)cc1)C1C=CS(=O)(=O)C1 (stereo not given) | -0.2 | 0.72
CC(C)(C)c1ccccc1N1C(=O)C=CC1=O | -1.6 | -0.015
CCc1c(C)[nH]c(N)nc1=S | -1.1 | -4.4*
C1CN=C(Nc2nn[nH]n2)C1 | -0.65 | nt
CCN1CSC(=S)N(Cc2ccc(OC)cc2)C1 | 1.4 | -0.28
Cc1cc(N)nn1C(=O)CSc1nc2cc(C(=O)NCCCOC(C)C)ccc2c(=O)n1Cc1ccco1 | nt | -0.18
CN1CCN(C(c2ccccn2)c2cc(Cl)c3cccnc3c2O)CC1 (stereo not given) | -0.55 | -8.1*
SMILES | AID504770 | CapD inh
Cc1c(-c2csc(CS(=O)(=O)C(C)(C)C)n2)sc2ccccc12 | 0.4 | -0.9
O=C(CNc1ccccc1C(=O)O)c1ccccc1 | nt | 18
NC(=O)Cn1cnc2c(cnn2-c2ccccc2)c1=O | -0.2 | -0.25
Cc1cc(C)c2cccnc2c1O | -2.4* | -0.48
O=c1cccc2n1CC1CC2CN(c2nc(N3CCCCC3)nc(N3CCCCC3)n2)C1 (stereo not given) | -2.7* | nt
O=c1ccsn1Cc1ccccc1 | -9.2* | nt
CN(C)CCN(C(=O)Cc1ccccc1)c1nc2cc3c(cc2s1)OCCO3 | -2.3* | -1
O=C1c2ccccc2-c2onc3ccc(Oc4c(F)c(F)c(F)c(F)c4F)c1c23 | -2.2* | nt
CCC(=O)N1CCc2cc(S(=O)(=O)Nc3ccccc3OC)ccc21 | -1.1 | 0.41
O=[N+]([O-])c1ccc(SCCO)c2nonc12 | nt | -4*
C1CN2CN3CCN(CN1C3)C2 | -2.4* | -0.22
CSC(N)=Nc1cc(Cl)ccc1Cl | nt | 0.09
Cc1noc(C)c1S(=O)(=O)N(CCC#N)Cc1ccccc1 | -0.7 | -0.2
Cc1c2cnn(CC(=O)Nc3ccc4c(c3)OCCO4)c(=O)c2c(C)n1Cc1ccc(F)cc1 | 0.65 | 0.84
CC(=O)Oc1ccc(C2Nc3ccc(C(C)=O)cc3C3C=CCC32)c(OC(C)=O)c1 (stereo not given) | nt | 1.3
C(=N\N1CCCCC1)/c1cn(-c2ccccc2)nc1-c1cccnc1 | -0.95 | nt
Oc1cc(Cc2nc3ccccc3s2)c(O)cc1Cc1nc2ccccc2s1 | 1.4 | 15
O=C(NCCN1C(=O)S/C(=C\c2cccnc2)C1=O)c1cccs1 | -0.25 | nt
Oc1cc(Cl)c(Cl)cc1O | -3.5* | 0.16
Cc1ccc(C2CC(=O)C3=C(C2)Nc2ccccc2NC3c2cccnc2)cc1 (stereo not given) | -0.45 | -4*
c1ccc(-c2nnsc2-c2nc3ccccc3[nH]2)cc1 | -0.2 | 1.6
C=C1c2c(Cl)ccc(O)c2C(O)=C2C(=O)[C@]3(O)C(O)=C(C(N)=O)C(=O)[C@@H](N(C)C)[C@@H]3[C@@H](O)[C@H]12 | -4.2* | 0.66
CC(C)(C)N1CSC(=S)N(Cc2ccco2)C1 | -7.9* | nt
O=S(=O)(c1cccs1)c1cccs1 | -0.65 | -0.08
Cc1ccc(C(=O)Nc2cc(C)cc(C)c2)cc1 | 1.1 | 1
SMILES | AID504770 | CapD inh
c1cc2c(cc1C1CCCCC1)c1c3n2CCNC3=NCC1 | -2.2* | 78
CC1CC(C)CC(S(=O)(=O)N2CCC(C(=O)O)CC2)C1 (stereo not given) | 2.2 | -0.49
OCCn1c(-c2ccc(-c3ccccc3)cc2)csc1=Nc1ccccc1 | 0.1 | 0.13
COc1ccc(S(=O)(=O)N(C)c2ccc(C(N)=O)cc2)cc1OC | -0.85 | 0.18
CC[n+]1c(/C=C2/C=C(C)CC(C)C2)sc2ccccc21 (stereo not given) | -1 | -0.23
NC(=O)c1ccccc1NCC(=O)c1ccc(Cl)cc1 | -2.2* | 37
CC(=O)N(C(C)=O)c1cc(C(=O)O)ccc1Sc1ccc(Br)cc1 | 0.8 | -11*
CN(C)CCNc1nc2ccccc2[nH]1 | 1.4 | 0.14
CC(C)NC(=O)Cn1ncc2c1-c1ccccc1OC2 | -1.1 | -0.46
COc1ccc(N2C(=S)N=C(Nc3cccc(C(F)(F)F)c3)C23CCC(C(C)(C)C)CC3)cc1 (stereo not given) | nt | -0.17
c1ccc(C2=NNC(c3nc4ccccc4[nH]3)C2)cc1 (stereo not given) | -0.7 | nt
O=C(NN1S(=O)(=O)c2ccccc2S1(=O)=O)c1cccc(Br)c1 | nt | -3.7*
N/C(=N\OC(=O)c1ccccc1)c1cccnc1 | -1 | nt
O=S(=O)(NCc1ccccn1)c1ccc(Br)cc1OC(F)(F)F | nt | -0.53
Cc1cc(C(=O)O)ccc1-n1c(C)ccc1C | 0.8 | -0.4
O=C1NC(=S)N(c2ccccc2)C(=O)/C1=C/C=C/c1ccco1 | -1.2 | -1
COc1nonc1NC(C)=O | 0.45 | -0.045
CCOc1cc(/C=C2\N=C(c3ccccc3Cl)OC2=O)cc(Br)c1OC(C)=O | nt | 0.53
N#CC(C#N)=NNc1ccccc1 | -3.6* | nt
CC(NC(=O)c1ccc2c(c1)N(C)CCS2)c1ccccc1 (stereo not given) | 0.35 | 26
Cc1ccc(-n2c(=S)[nH]c3c(c2=O)C2(CCCCC2)Cc2ccccc2-3)cc1 | nt | -0.19
CC(=O)NCc1ccc(C(=O)CSc2nnc(C)n2Cc2ccccc2)o1 | 1.8 | nt
CN1CCc2c(C#N)c(N)n(N)c(=S)c2C1 | -0.35 | nt
N/C(CC(=O)Nc1ccc(F)cc1)=N\OC(=O)c1cccs1 | nt | -0.69
CCC1CCCCN1C(=O)CSc1ncccc1C(=O)Oc1ccccc1Cl (stereo not given) | 0.85 | 0.58
SMILES | AID504770 | CapD inh
COC(=O)/C(C#N)=C/c1ccc(-c2ccccc2)o1 | 0.1 | nt
CC(=O)n1c(=O)c2ccccc2c(=O)n1-c1ccccc1 | 0.9 | -4.7*
NC1=CC(=O)c2ccccc2C1=O | -2.4* | -1.6
CCOCCOC(=O)C1=C(C)NC2=C(C(=O)CC(c3ccccc3)C2)C1c1ccc(OC)c(OC)c1 (stereo not given) | nt | 12
CCN1/C(=C\C(=S)Nc2ccccc2)Sc2ccccc21 | 0.55 | -4.4*
Cc1nc(Cc2nnc(SCC(=O)NC(C)(C)C)o2)cs1 | -0.35 | nt
Cc1cc(C)c2c(/N=N/N3CCCCCC3)[nH]nc2n1 | -4* | -0.24
COc1ccc(N2CCN(C(=O)C(c3ccccc3)c3ccccc3)CC2)cc1 | -0.35 | nt
